We go through eight compounds from PMC11062922 (Nature Chemical Biology, 2023).

Set-up in all cases: species or system human, MV4-11 + K-562 + COLO205 + SK-N-BE2 + OVCAR-8
One test has as its system ADCK1. To be noted: read-out: apparent Kd; compound concentrations: 100 nM and 1000 nM (sheet 'Samples'), CATDS: 7.5755485484616303E-2; n = 1.
For another test, the system named is CLK1. To be noted: read-out: apparent Kd; compound concentrations: 100 nM and 1000 nM (sheet 'Samples'), CATDS: 0.119172303588979; n = 1.
Another test has as its system CLK2. To be noted: read-out: apparent Kd; compound concentrations: 100 nM and 1000 nM (sheet 'Samples'), CATDS: 0.34791334092069898; n = 1.
For the next test, the system named is CLK4. To be noted: read-out: apparent Kd; compound concentrations: 100 nM and 1000 nM (sheet 'Samples'), CATDS: 0.107849742816713; n = 1.
In a further test the test system is T1, DJA1.
T1 construct: gene DNAJA1
To be noted: read-out: apparent Kd; compound concentrations: 100 nM and 1000 nM (sheet 'Samples'), CATDS: 8.1274220944096601E-2; n = 1.

Another test concerns MAPK14. To be noted: read-out: apparent Kd, compound concentrations: 100 nM and 1000 nM (sheet 'Samples'), n = 1.
A further test relates to NQO2. To be noted: read-out: apparent Kd; compound concentrations: 100 nM and 1000 nM (sheet 'Samples'), CATDS: 8.1973384609640695E-2; n = 1.
The subject of another test is PIP4K2C. To be noted: read-out: apparent Kd; compound concentrations: 100 nM and 1000 nM (sheet 'Samples'), CATDS: 7.6274821078241906E-2; n = 1.
The test system of another test is STK16. To be noted: read-out: apparent Kd; compound concentrations: 100 nM and 1000 nM (sheet 'Samples'), CATDS: 8.9736368471695804E-2; n = 1.
The next test concerns TESK2. To be noted: read-out: apparent Kd, compound concentrations: 100 nM and 1000 nM (sheet 'Samples'), n = 1.
For the next test, the system named is TGFBR2. To be noted: read-out: apparent Kd; compound concentrations: 100 nM and 1000 nM (sheet 'Samples'), CATDS: 7.2410579705908001E-2; n = 1.
The next test concerns ADCK3. To be noted: read-out: apparent Kd, n = 1.
The next test relates to ADRBK1. To be noted: read-out: apparent Kd, n = 1.
The subject of another test is AKT1. To be noted: read-out: apparent Kd; compound concentrations: 100 nM and 1000 nM (sheet 'Samples'), CATDS: 4.0938746042506198E-2; n = 1.
Another test deals with CSNK1A1. To be noted: read-out: apparent Kd; compound concentrations: 100 nM and 1000 nM (sheet 'Samples'), CATDS: 4.27416149593133E-2; n = 1.
For another test, the system named is DYRK1A. To be noted: read-out: apparent Kd; compound concentrations: 100 nM and 1000 nM (sheet 'Samples'), CATDS: 4.0227920038392803E-2; n = 1.
The test system of another test is ILK. To be noted: read-out: apparent Kd; compound concentrations: 100 nM and 1000 nM (sheet 'Samples'), CATDS: 5.1421329598879802E-2; n = 1.
A further test concerns MAP2K2. To be noted: read-out: apparent Kd; compound concentrations: 100 nM and 1000 nM (sheet 'Samples'), CATDS: 0.12895351362438101; n = 1.
The test system of the next test is MAP3K1. To be noted: read-out: apparent Kd; compound concentrations: 100 nM and 1000 nM (sheet 'Samples'), CATDS: 4.18687434788882E-2; n = 1.
A further test relates to MDN1. To be noted: read-out: apparent Kd; compound concentrations: 100 nM and 1000 nM (sheet 'Samples'), CATDS: 4.35192896952597E-2; n = 1.
The subject of another test is NNT. To be noted: read-out: apparent Kd; compound concentrations: 100 nM and 1000 nM (sheet 'Samples'), CATDS: 0.130086313463294; n = 1.
In a further test the test system is NQO1. To be noted: read-out: apparent Kd; compound concentrations: 100 nM and 1000 nM (sheet 'Samples'), CATDS: 0.14484490381839699; n = 1.
The next test deals with PIK3C3. To be noted: read-out: apparent Kd; compound concentrations: 100 nM and 1000 nM (sheet 'Samples'), CATDS: 4.45420285121335E-2; n = 1.
Another test concerns PLK1. To be noted: read-out: apparent Kd; compound concentrations: 100 nM and 1000 nM (sheet 'Samples'), CATDS: 0.280824965441342; n = 1.
In the next test the test system is PSMC3. To be noted: read-out: apparent Kd; compound concentrations: 100 nM and 1000 nM (sheet 'Samples'), CATDS: 4.0647702260791799E-2; n = 1.
In another test the test system is RIOK2. To be noted: read-out: apparent Kd, n = 1.
The next test deals with SMG1. To be noted: read-out: apparent Kd; compound concentrations: 100 nM and 1000 nM (sheet 'Samples'), CATDS: 4.1869296169603699E-2; n = 1.
In a further test the test system is STK10. To be noted: read-out: apparent Kd; compound concentrations: 100 nM and 1000 nM (sheet 'Samples'), CATDS: 4.6875467745806497E-2; n = 1.
A further test has as its system VDAC3. To be noted: read-out: apparent Kd; compound concentrations: 100 nM and 1000 nM (sheet 'Samples'), CATDS: 0.150958833754439; n = 1.
The next test has as its system ARAF. To be noted: read-out: apparent Kd; compound concentrations: 100 nM and 1000 nM (sheet 'Samples'), CATDS: 0.31382782577056201; n = 1.
In the next test the test system is PIK3CB. To be noted: read-out: apparent Kd; compound concentrations: 100 nM and 1000 nM (sheet 'Samples'), CATDS: 0.29308113927572399; n = 1.
A further test has as its system ADK. To be noted: read-out: apparent Kd; compound concentrations: 100 nM and 1000 nM (sheet 'Samples'), CATDS: 0.51902262396373799; n = 1.
A further test has as its system COX5A. To be noted: read-out: apparent Kd; compound concentrations: 100 nM and 1000 nM (sheet 'Samples'), CATDS: 0.48232246819666902; n = 1.
A further test has as its system CDK6. To be noted: read-out: apparent Kd, n = 1.
For another test, the system named is CSNK1D. To be noted: read-out: apparent Kd; compound concentrations: 100 nM and 1000 nM (sheet 'Samples'), CATDS: 0.10143186295273; n = 1.
A further test deals with CSNK1E. To be noted: read-out: apparent Kd; compound concentrations: 100 nM and 1000 nM (sheet 'Samples'), CATDS: 9.8095690794025595E-2; n = 1.
Another test has as its system PKN3. To be noted: read-out: apparent Kd; compound concentrations: 100 nM and 1000 nM (sheet 'Samples'), CATDS: 0.541648596841942; n = 1.
The test system of the next test is RIPK2. To be noted: read-out: apparent Kd; compound concentrations: 100 nM and 1000 nM (sheet 'Samples'), CATDS: 0.18182932832718701; n = 1.
A further test relates to TNIK. To be noted: read-out: apparent Kd; compound concentrations: 100 nM and 1000 nM (sheet 'Samples'), CATDS: 8.6694751539446793E-2; n = 1.
A further test has as its system ERBB3. To be noted: read-out: apparent Kd; compound concentrations:100 nM and 1000 nM (sheet 'Samples'); n = 1.
Setting [1] is: compound concentrations:100 nM and 1000 nM (sheet 'Samples').

Where two headings read alike, the source gives them in different places.

Consider `CCOc1ccc2c(-c3ccnc(Nc4cc(OC)cc(C(F)(F)F)c4)n3)cnn2n1` [GW807982X_KCGS], for which the potency estimated from few doses is 1800 nM in the test with ADCK1; 672 nM in the test with CLK1; 132 nM with CLK2; 811 nM in the test on CLK4; 1500 nM with DJA1; 1050 nM with MAPK14 (CATDS: 9.4734585023085197E-2). Moreover, the potency estimated from few doses is 1470 nM in the test on NQO2; 1760 nM with PIP4K2C; 1190 nM with STK16; 2180 nM in the test on TESK2 (CATDS: 7.0727879355670806E-2); 2040 nM in the test on TGFBR2.
For `C[C@@H](Oc1cc(-n2cnc3ccc(OC[C@@H](O)CO)cc32)sc1C(N)=O)c1ccccc1Cl` [GSK978744A], the potency estimated from few doses with ADCK3 (compound concentrations: 100 nM and 1000 nM (sheet 'Samples'), CATDS: 5.9783524932330002E-2) is 691 nM; in the test with ADRBK1 (compound concentrations: 100 nM and 1000 nM (sheet 'Samples'), CATDS: 4.7657416287883198E-2), 1300 nM; in the test on AKT1, 2160 nM; with CSNK1A1, 1860 nM; with DYRK1A, 2310 nM; with ILK it was 1040 nM. The potency estimated from few doses in the test with MAP2K2 was 124 nM; with MAP3K1 it was 2000 nM; with MDN1 it was 1740 nM; in the test on NNT, 122 nM; with NQO1, 99.8 nM; in the test on PIK3C3 it was 1620 nM. For the same compound, the potency estimated from few doses with PLK1 is 35.3 nM; in the test on PSMC3, 2220 nM; with RIOK2 (compound concentrations: 100 nM and 1000 nM (sheet 'Samples'), CATDS: 4.4447834501145103E-2) it was 1630 nM; in the test on SMG1, 1990 nM; with STK10 it was 1370 nM; with VDAC3 it was 92.8 nM.
As to `Nc1nc(-c2ccc3c(N)n[nH]c3c2)cc(N2CCC[C@@H](C(=O)Nc3ccccc3)C2)n1.Nc1nc(-c2ccc3c(N)n[nH]c3c2)cc(N2CCC[C@@H](C(=O)Nc3ccccc3)C2)n1.O=C(O)C(F)(F)F.O=C(O)C(F)(F)F` [GSK2288359A], the potency estimated from few doses in the test with ADCK3 (setting [1]) is 1100 nM.
With `N#Cc1c(C(=O)c2ccccc2)cnn1-c1ccccc1` [RO1150868-000], the potency estimated from few doses was 510 nM with ADCK3 (compound concentrations: 100 nM and 1000 nM (sheet 'Samples'), CATDS: 0.41640381160796702); 875 nM with ARAF; 1020 nM in the test on PIK3CB.
Take `O=C(Nc1cccc(-c2nn3ccccc3c2-c2ccnc(Nc3cccc(C(F)(F)F)c3)n2)c1)c1c(F)cccc1F` [GSK292658A]: the results for the potency estimated from few doses in the test with ADK and with COX5A were 1330 nM and 1540 nM, respectively.
For the compound `O=C(NCCCN1CCOC1=O)c1cnc(NCc2cc(Cl)ccc2Cl)nc1NC1CCCC1` [PFE-PKIS_12], the potency estimated from few doses with ADRBK1 (setting [1]) was 1110 nM.
Turning to `CCc1nc(-c2cccc(C)c2)c(-c2ccncc2)s1` [TPKI-106], the potency estimated from few doses was 1680 nM in the test with ADRBK1 (compound concentrations: 100 nM and 1000 nM (sheet 'Samples'), CATDS: 9.0460214145081597E-2); 1950 nM in the test with CDK6 (compound concentrations: 100 nM and 1000 nM (sheet 'Samples'), CATDS: 8.6240814727830004E-2); 1230 nM with CSNK1D; 1340 nM in the test on CSNK1E; 691 nM in the test with MAPK14 (CATDS: 0.129413599974984); 57.5 nM in the test on PKN3. Also, the potency estimated from few doses in the test on RIPK2 is 349 nM; with TESK2 (CATDS: 8.5548681543300906E-2) it was 2000 nM; in the test with TNIK, 1910 nM.
`CCc1cc(Nc2nccc(-c3c(-c4ccc(OC)c(C(=O)Nc5c(F)cccc5F)c4)nc4ccccn34)n2)c(OC)cc1N1CCC(N2CCN(S(C)(=O)=O)CC2)CC1` [GSK1904529]: the potency estimated from few doses with ADRBK1 (setting [1]) is 2030 nM; with CDK6 (setting [1]), 2370 nM; in the test on ERBB3, 1360 nM; in the test with RIOK2 (setting [1]), 2220 nM.
